Results on 40 molecules are retold here after PubChem BioAssay (NCI).

This is part of a sample that, as a whole, favours compounds with a hit. Of some 79,000 tested, about 15% had one in any assay. Calls of active or inactive are those of the source. Cut-off read from the data, not from the text of the source: active = growth inhibition above about 70%; inactive = the rest. *1 amine or outer side, *2 acyl side, *3 side chain or, on linkers, in order; H or OH if unused. Where a SMILES comes first, the peptide text is derived from it. [ ]: non-standard residue; d: D form. The star is where a group is joined. X17 = CC(=O)N(C)SCC(N[*:1])C(=O)[*:2]; Fmoc = O=C(OCC1c2ccccc2-c2ccccc21)*; For = O=C*

One assay is described as follows: NCI Yeast Anticancer Drug Screen. Data for the bub3 strain (AID 167). Particulars: S. cerevisiae bub3 mutant strain, at 50.0 µM, active compounds read high. The gist of the method: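 Part of a panel of yeast mutants defective in DNA damage repair or cell cycle regulation. Each strain is grown with compound, and inhibition is calculated relative to solvent-treated cultures.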
With `CC1(C)CC(=O)C(C(c2ccc3c(c2)CCC3)C2C(=O)CC(C)(C)CC2=O)C(=O)C1`, the growth inhibition is -26.3% (inactive). In the case of `CCn1c(=O)c2nc(SC)sc2n(-c2ccc(C)cc2)c1=O`, the growth inhibition is 2% (inactive). On the same count and under the same terms, in the case of `CCOC(=O)c1c2ccc(/C=C/c3ccccn3)ccc-2c(C(=O)OCC)c1N` it was 0.9% (inactive). Same read-out and setting: the result for `COc1ccc(NC(=O)c2oc3cc(O)ccc3c(=O)c2C)c([N+](=O)[O-])c1` reads -15.2% (inactive); that for `CS/C(=N/S(=O)(=O)c1ccccc1)NNC(=S)Nc1ccc(C(C)C)cc1`, 28.3% (inactive). For `CC1(C)CNC[C@](C)(OCc2ccccc2)N1`, the growth inhibition is 10.9% (inactive). Regarding `c1cc2cc(c1)CNCCNCCNCc1cccc(c1)CNCCNCCNC2`, the growth inhibition was 6% (inactive). Same read-out and setting: the result for `O=C(CN1CCOCC1)CC(O)(C(F)(F)F)C(F)(F)F` reads 1.85% (inactive); that for `CCOC(C)C(=O)C=O` (centres undefined), -13.4% (inactive).

Another assay in a line: NCI Yeast Anticancer Drug Screen. Data for the mlh1 rad18 strain (AID 175). Particulars: S. cerevisiae mlh1 rad18 strain growth inhibition; at 50.0 µM; active compounds read high. In a few lines: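 Read-out is yeast growth inhibition, calculated against vehicle-only controls. The compound was applied to a strain engineered with DNA damage repair alterations.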
For the molecule `c1ccc(N2C3Sc4ncccc4C2Sc2ncccc23)cc1`, the growth inhibition is 7.85% (inactive). The same measure, in the same setting: the result for `O=C(O)CSC(CC(=O)O)C(=O)O` (centres undefined) reads 4.25% (inactive); that for `CC(=O)C(CCN(C)C)(c1ccccc1)C1CCCCC1` (centres undefined), -3.6% (inactive). Same read-out and setting: in the case of `Cc1ccc(S(=O)(=O)Nc2ccccc2-c2nc3ccc([N+](=O)[O-])cc3c(=O)o2)cc1` it was 45.2% (inactive); in that of `Nc1nc(N)nc(-c2ccccc2N)n1`, 5.6% (inactive). Still for that read-out and setting: the result for `COC1OC(COC(=O)c2ccc([N+](=O)[O-])cc2)C(O)C1SC#N` (centres undefined) reads 42.8% (inactive); that for `Cc1cccc(Cl)c1NC(=O)C(Cl)Cl`, 14.9% (inactive); that for `Cc1cc(S(=O)(=O)Nc2nnc3cc(C(F)(F)F)cc(C)n23)c(S)cc1Cl`, -14.2% (inactive). As to `SC1c2ccccc2-c2ccccc21`, the growth inhibition was 1.7% (inactive).

With `Cc1cc(N(CCC#N)CCC#N)ccc1/C=C(\NC(=O)/C=C/c1ccccc1)C(=O)Nc1ccc(Cl)cc1`, the growth inhibition is -1.65% (inactive). On the same count and under the same terms, the result for `COc1cc(C(c2c(O)c3ccccc3oc2=O)N2CCCC2)cc(OC)c1OC` (centres undefined) reads 2.7% (inactive); that for `O=C(O)CCC(NC(=O)/C(=C/c1ccccc1)NC(=O)c1ccccc1)C(=O)O` (centres undefined), -10.4% (inactive). Still for that read-out and setting: in the case of `O=[N+]([O-])c1ccc(-c2ccncc2)cc1` it was -9.05% (inactive); in that of `C=CCOc1ccc2cc(Br)ccc2c1`, 14.9% (inactive); in that of `CSCCC(N)C(=O)NCCS(=O)(=O)O` (centres undefined), 8.25% (inactive). Same read-out and setting: the result for `CCOC(=O)CN(C)C#N` reads -2.15% (inactive); that for `CNC(=O)n1cnc2ccccc21`, 25.3% (inactive); that for `CCCCCCCCC/C=C1\CCC(CN2CCOCC2)C1=O` (centres undefined), 88% (active). Turning to `O=[N+]([O-])c1ccc(Oc2cccc3ccccc23)c([N+](=O)[O-])c1`, the growth inhibition is 38.8% (inactive).

In the case of `COC(=O)c1cc2cccn2cn1`, the growth inhibition is -8.85% (inactive). Still for that read-out and setting: in the case of `CCOC(=O)Nc1cc(Cl)c2nnn(C(=O)OCC)c2n1` it was 97.6% (active); in that of `Cc1ccc(S(=O)(=O)N(CCO)CCCO)cc1`, 1.7% (inactive). Take `O=C(O)C=C1CCCCC1`: the growth inhibition is -1.1% (inactive). Still for that read-out and setting: in the case of `N#Cc1nc[nH]c1C(N)=O` it was 6.25% (inactive). Same read-out and setting: in the case of `CCc1cc(O)c([N+](=O)[O-])cc1[N+](=O)[O-]` it was -7.95% (inactive); in that of `O=C(O)c1c(CN2CCOCC2)c(O)c(O)c(O)c1CN1CCOCC1`, 5.5% (inactive). Still for that read-out and setting: the result for `N#CC(/C(=N\NC(N)=S)C(=O)NC1C2CC3CC(C2)CC1C3)c1ccc(Cl)cc1` (centres undefined) reads 25.4% (inactive).

Turning to `CCC(=O)Nc1ncnc2ncn(C(=O)CC)c12`, the growth inhibition was 9.65% (inactive).

In the case of `CC(=O)N(C)SCC(NC(=O)C(Cc1ccccc1)NC(=O)OCC1c2ccccc2-c2ccccc21)C(=O)NC(Cc1ccccc1)C(=O)NC(Cc1cn(C=O)c2ccccc12)C(=O)NC(CCCCNC(=O)OCC1c2ccccc2-c2ccccc21)C(=O)NC(C(=O)NC(CSN(C)C(C)=O)C(=O)NC(C(N)=O)C(C)O)C(C)O` (centres undefined) (Fmoc-F[X17]FW(For)K(Fmoc)T[X17]T-NH2; configuration not given here), the growth inhibition was 84% (active). The same measure, in the same setting: in the case of `CCC1(C)NN=C2C(=CC=C3NNC(C)(CC)N32)n2cccc21` (centres undefined) it was 26.4% (inactive); in that of `CC(=O)[CH-]C(=O)c1ccccc1.CC(=O)[CH-]C(=O)c1ccccc1.CC(C)CCCC(C)[C@H]1CCC2[C@@H]3CC=C4C[C@@H]([O-])CC[C@]4(C)C3CC[C@@]21C.CC[O-].[Ti+4]` (some centres undefined), 3.85% (inactive). On the same count and under the same terms, the result for `CC1(C)CC(=O)C(C(c2ccc3c(c2)CCC3)C2C(=O)CC(C)(C)CC2=O)C(=O)C1` reads -21.4% (inactive). The same measure, in the same setting: the result for `CCn1c(=O)c2nc(SC)sc2n(-c2ccc(C)cc2)c1=O` reads 20.9% (inactive). For `CCOC(=O)c1c2ccc(/C=C/c3ccccn3)ccc-2c(C(=O)OCC)c1N`, the growth inhibition was -3.1% (inactive). The same measure, in the same setting: in the case of `COc1ccc(NC(=O)c2oc3cc(O)ccc3c(=O)c2C)c([N+](=O)[O-])c1` it was 2.2% (inactive); in that of `CS/C(=N/S(=O)(=O)c1ccccc1)NNC(=S)Nc1ccc(C(C)C)cc1`, 25.9% (inactive). On the same count and under the same terms, in the case of `CC1(C)CNC[C@](C)(OCc2ccccc2)N1` it was -4.7% (inactive).

`c1cc2cc(c1)CNCCNCCNCc1cccc(c1)CNCCNCCNC2`: the growth inhibition is -2.9% (inactive). Still for that read-out and setting: in the case of `O=C(CN1CCOCC1)CC(O)(C(F)(F)F)C(F)(F)F` it was 72.7% (active); in that of `CCOC(C)C(=O)C=O` (centres undefined), -8.4% (inactive).
